Compound activity as filed in PubChem BioAssay.
A selection: hits, their analogues and other compounds. The true share with any hit is near 4.6%.
TRHR PAM: allosteric enhancers of human TRH receptor; TRHR cells, fluo-8 calcium fluorescence, EC20 TRH enhancement; enhancement, % at 2 µM; hit rate 0.66% among 360,000; in the data active means enhancement above about 30%
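TRHR-expressing cells loaded with fluo-8 calcium dye were read kinetically (ex 480/em 530) during compound addition, then stimulated with an EC20 of TRH (10 nM final). Enhancement of the Gq-mediated intracellular calcium response was scored.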
TRHR agonist: activates the human TRH receptor. P34981. TRHR cells, calcium flux fluo-8, FDSS agonist mode. activation, % at 2 µM. hit rate 0.18% among 360,000. AID 493084
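TRHR-expressing cells, plated overnight in medium with 10% serum, were loaded with fluo-8 calcium dye at room temperature. After a 10 s baseline, library compound was pin-added and calcium release was recorded kinetically (ex 480/em 530) as agonist response.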
D1 ag: agonists of human D1 dopamine receptor. P21728. HEK293 T-REx D1 cells, calcium flux, agonist mode. activation, % at 2 µM. hit rate 1% among 360,000. AID 504660
Target sequence (P21728 whole entry, looked up): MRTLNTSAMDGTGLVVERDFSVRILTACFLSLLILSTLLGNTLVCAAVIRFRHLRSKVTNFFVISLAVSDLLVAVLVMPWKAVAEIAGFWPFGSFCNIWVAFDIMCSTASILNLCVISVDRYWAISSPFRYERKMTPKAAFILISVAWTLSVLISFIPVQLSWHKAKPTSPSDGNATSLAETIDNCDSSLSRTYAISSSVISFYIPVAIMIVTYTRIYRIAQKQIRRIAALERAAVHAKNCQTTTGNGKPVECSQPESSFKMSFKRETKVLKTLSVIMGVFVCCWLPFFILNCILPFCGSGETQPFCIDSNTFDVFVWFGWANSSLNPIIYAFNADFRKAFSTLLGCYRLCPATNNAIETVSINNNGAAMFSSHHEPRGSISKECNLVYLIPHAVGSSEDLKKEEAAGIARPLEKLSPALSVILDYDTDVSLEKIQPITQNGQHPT
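Tetracycline-induced HEK293 TREx D1 cells, force-coupled to calcium signalling, were dye-loaded with a no-wash calcium kit. Compound was pin-added after a 10 s baseline. Fluorescence was read kinetically at 1 cycle/s for 180 s, with calcium rises flagged as agonism.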
D1 antag: antagonists of human D1 dopamine receptor; activity change, negative = inhibition, % at 10 µM; HEK293 TREx D1 cells, calcium flux, dopamine EC80; hits give low values; P21728; hit rate 3.2% among 360,000; AID 504652; in the data active means activity change below about -30%
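Cells carrying a force-coupled, tetracycline-inducible human D1 receptor report calcium flux. Each well gets a 10 s baseline, compound with 180 s monitoring, then an EC80 dopamine stimulus with a second 180 s kinetic read.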
D1 PAM: potentiators of human D1 dopamine receptor; hit rate 0.036% among 360,000; HEK293 TREx D1 cells, calcium flux, dopamine EC20 potentiation; potentiation, % at 10 µM; in the data active means potentiation above about 30%
Epigenetic reg: epigenetic control regulation, reporter derepression | Potency, µM (series often up to 53.9 µM), actives largely listed as activators | AID 1865 | hit rate 0.2% among 280,000 | murine LDR cells, GFP reporter derepression, 30 h; active means well fitted activation curve with a large enough effect; inconclusive means small, poorly fitted or top-dose-only effect; further: nearly all actives have a fitted effect of over 60% in size
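Readout is the number of GFP-expressing murine LDR cells, counted by cytometry following washing. Cells were treated with compound for 30 h at 37 C; the stably integrated CMV-GFP locus is normally silent.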
Hits are given with their value; - = inactive; ? = inconclusive; . = no result given. Unless noted, no stated cut-off is given here; in the data, active means activation above about 30%; inactive means the rest.

SMILES	TRHR PAM	TRHR agonist	D1 ag	D1 antag	D1 PAM	Epigenetic reg
Cc1ccc(S(=O)(=O)c2nnn3c2nc(NCc2ccc(F)cc2)c2sccc23)cc1C	-	-	-	-	-	-
Cc1cccc(-c2nnc(-c3cccc(NC(=O)Cc4cccs4)c3)o2)c1	-	-	-	-40	-	-
COc1ccc(C(=O)NCc2nnc(SCC(=O)N3CCc4ccccc43)n2Cc2ccccc2)cc1	-	-	-	-30	-	-
COc1ccc(C)cc1Nc1n[n+](-c2ccccc2)c(-c2ccc(OC)c(OC)c2OC)s1	-	-	-	-37.4	-	.
Cc1cccc(C)c1NC(=O)CNC(=O)c1ccccc1	-	-	-	-31.5	.	.
CCCCn1c(O)c(N=Nc2ccccn2)c2ccccc21	-	-	-	-	-	-
COc1ccc2oc(C(=O)OCC(=O)Nc3ccc(N4CCOCC4)cc3)c(C)c2c1	-	-	-	-31	-	.
COc1ccc(CNC(=O)c2ccc(CS(=O)(=O)c3ccccc3C)o2)cc1	-	-	-	-	-	.
Cc1ccc(C)c(NC(=O)Cn2cc(S(=O)(=O)c3ccc(F)cc3)c(=O)c3cc(F)ccc32)c1	-	-	-	-	-	-
CCOc1ccc(NC(=O)c2ccc(Br)o2)c([N+](=O)[O-])c1	-	-	-	-45	-	?
O=C(O)c1cccc(N/N=C(\N=Nc2ccccc2)c2ccccc2)c1	-	-	-	-	-	.
CN(C)S(=O)(=O)c1ccc2c(c1)N(CC(=O)NCc1cccc(Br)c1)C(=O)CS2	-	-	-	-	-	-
Cc1ccc(C)c(NC(=O)C2CCN(S(=O)(=O)c3c(C)noc3/C=C/c3cccs3)CC2)c1	-	-	-	-	-	-
Cc1ccc(SCc2ccc(C(=O)Nc3cccc([N+](=O)[O-])c3)cc2)cc1	-	-	-	-50.6	-	-
Cc1nn(C)cc1[C@@H]1C[C@H]2CN(Cc3cccc(Cl)c3)C(=O)[C@]23CCCN13	-	-	-	-	-	-
CCc1cccc(C)c1NC(=O)c1cc(S(=O)(=O)N(Cc2ccc(C(=O)OC)cc2)Cc2ccc(OC)c(OC)c2)ccc1F	-	-	-	-37.9	-	-
CC(C)c1ccccc1OCCCCCNCCO	-	-	93.1	-	-	-
Cc1ccc2sc(N3CCN(C(=O)C4COc5ccccc5O4)CC3)nc2c1C (centres undefined)	-	-	-	.	-	-
O=C(CNC(=O)c1ccc(S(=O)(=O)N2CCCC2)cc1)N/N=C/c1ccccc1Cl	-	-	-	-	-	-
Cc1cc(C)c2c(=O)nc(SCc3ccccc3C)n(C3CC3)c2n1	-	-	-	-	-	-
Cc1cc(C)c(C(=O)CSc2n[nH]c(=O)n2C2CC2)cc1C	-	-	-	-37	-	-
O=C(Cn1c(=O)n(-c2ccccc2)c(=O)c2ccc(C(=O)NCc3ccc4c(c3)OCO4)cc21)Nc1ccc(Br)cc1F	-	-	-	-	-	-
CCOc1cc(CN2CCN(S(=O)(=O)c3ccc(C)cc3)CC2)ccc1OC	-	-	-	-	-	-
Cc1cccc(N2C(=O)CSC23CCCCC3)c1	-	-	-	-34	-	-
Cc1ccc(O)c(NC(=O)c2cc([N+](=O)[O-])ccc2Cl)c1	-	-	-	-30	-	-
SMILES	TRHR PAM	TRHR agonist	D1 ag	D1 antag	D1 PAM	Epigenetic reg
CCOc1ccc(Cn2nnc(C(=O)NCCc3ccc(Cl)cc3)c2N)cc1	-	-	-	-37	.	-
COc1cc(/C=N/NC(=O)c2cc(-c3ccccc3)n[nH]2)cc(OC)c1OC	.	.	.	.	.	-
CC(=O)c1cccc(NC(=O)c2cc(-c3ccc(Cl)s3)nc3ccccc23)c1	-	-	-	-	-	-
Nc1nc(C(F)(F)F)c(Br)c(=O)n1N	-	-	-	-30.2	-	-
COc1ccc(-n2ccn(Cc3ccccc3C)c(=O)c2=O)cc1	-	-	-	-	-	-
CCCSc1nnc2c(n1)OC(c1sccc1C)Nc1ccccc1-2 (centres undefined)	-	-	-	-	-	-
